Laboratory results as given in PubChem BioAssay (Tox21).
Results filed as inconclusive are left out. Active and inactive are the calls of the source. Unless noted, calls follow the shape of the dose curve; as a rule, active = well fitted curve in the direction sought with a large enough effect in the repeat runs; inconclusive = weak or mixed curves; inactive = no such curve, though single readings can be large; an effect the other way counts as inactive or inconclusive.

Legend:
[1] = qHTS assay to identify small molecule agonists of the sonic hedgehog signaling (Shh) pathway - cell viability counter screen (AID 1259366); also: nearly all actives have a fitted effect of over 50% in size
Method in brief: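 Compounds in DMSO were pin-transferred onto 3T3 Gli1-Luc cells that had settled 4hr; plates then stood 24hr at 37C and 5% CO2. One hour before the end, CellTiter-Fluor was added and fluorescence recorded.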

[2] = qHTS assay to identify small molecule antagonists of the sonic hedgehog signaling (Shh) pathway - cell viability counter screen (AID 1259367); also: nearly all actives have a fitted effect of over 55% in size
Method in brief: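 NIH/3T3-derived Gli1-Luc reporter cells, 2,000/well, plated 4 hr before compound addition, then stimulated with conditioned medium for 24 hr at 37C. Viability measured in the same wells by CellTiter-Fluor fluorescence, reagent added at 23 hr for 1 hr.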

[3] = qHTS assay to identify small molecule agonists of the sonic hedgehog signaling (Shh) pathway (AID 1259368; calls by dose curve; also: series mostly up to about 92 µM; nearly all actives have a fitted effect of over 15% in size)
Method in brief: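 NIH/3T3-derived 3T3Gli1-Luc cells carrying a stably integrated Gli1 response element–firefly luciferase reporter were plated, left 4 hr at 37 C, then given compounds in DMSO for 24 hr. Luminescence was read 30 min after adding luciferase reagent.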

[4] = qHTS assay to identify small molecule antagonists of the sonic hedgehog signaling (Shh) pathway (AID 1259369; calls by dose curve; also: nearly all actives have a fitted effect of over 45% in size)
Method in brief: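 NIH/3T3-derived 3T3Gli1-Luc cells with stably integrated Gli1-Luc reporter were preincubated 4hr at 37 C, then given compounds in DMSO plus Shh conditioned medium and incubated 24hr. Firefly luciferase luminescence read after 30min reagent at room temperature.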

[5] = qHTS assay to identify small molecule agonists of the androgen receptor (AR) signaling pathway in the presence of an antagonist - cell viability counter screen (AID 1259379); also: series mostly up to about 92 µM; nearly all actives have a fitted effect of over 25% in size
Method in brief: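 MDA-kb2 human breast carcinoma cells (stable MMTV-luciferase, AR/GR responsive) were seeded 3,000 cells/well, pre-incubated 5 hr at 37C without CO2, then given 3.0uM nilutamide and compounds at 15 concentrations for 16 hr. Viability was read by CellTiter-Fluor fluorescence.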

[6] = qHTS assay to identify small molecule agonists of the estrogen receptor beta (ER-beta) signaling pathway - cell viability counter screen (AID 1259380); also: nearly all actives have a fitted effect of over 30% in size
Method in brief: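 ER-beta-UAS-bla HEK293T cells in medium with 2% charcoal-stripped FBS were preincubated 6 hr at 37C, dosed with compound in DMSO for 16 hr, then after the bla read, CellTiter-Glo was added for 30 min at room temperature; luminescence recorded.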

[7] = biological target: Estrogen receptor (Homo sapiens) (UniProt P03372); assay: qHTS assay to identify small molecule agonists of the estrogen receptor alpha (ER-alpha) signaling pathway in the presence of an antagonist (AID 1259383; calls by dose curve; also: top concentration of the series differs between compounds; nearly all actives have a fitted effect of over 15% in size)
Method in brief: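 VM7Luc4E2 cells (endogenous full-length ER-alpha, 4×ERE-luciferase) were precultured 5 days in phenol red-free medium with 10% charcoal-stripped FBS, given 10.0nM ICI-182,780 (final), then treated with compounds at 15 concentrations for 22hr at 37C; luminescence read with ONE-Glo.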

[8] = qHTS assay to identify small molecule agonists or antagonists of the thyroid stimulating hormone receptor (TSHR) signaling pathway - wild type cell line counter screen (AID 1259384; calls by dose curve)
Method in brief: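 Wild-type Hek293 cells, 800/well, 18 h at 37C, then compound with Ro20-1724 for 30 min RT. cAMP by HTRF (cAMP-d2/anti-cAMP cryptate), 1 h RT, fluorescence read. 15 concentrations, triplicates.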

[9] = qHTS assay to identify small molecule agonists of the estrogen receptor alpha (ER-alpha) signaling pathway in the presence of an antagonist - cell viability counter screen (AID 1259386);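 also: series mostly up to about 92 µM; cells exposed to compounds for 22 h at 37 °C before the viability read; nearly all actives have a fitted effect of over 30% in size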
Method in brief: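 VM7Luc4E2 cells (endogenous full-length ER-alpha, 4×ERE-luciferase) were held 5 days in phenol red-free medium with 10% charcoal-stripped FBS, plated, then given 10.0nM ICI-182,780 and compounds at 15 concentrations for 22hr at 37C; viability read by CellTiter-Fluor fluorescence.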

[10] = biological target: Progesterone receptor (Homo sapiens) (UniProt P06401); assay: qHTS assay to identify small molecule agonists of the progesterone receptor (PR) signaling pathway (AID 1346784; calls by dose curve; also: nearly all actives have a fitted effect of over 30% in size)
Method in brief: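 Fluorescence from LiveBLAzer B/G FRET substrate cleavage (2 hr, RT) reported PR activation in PR-UAS-bla HEK 293T cells treated 16 hr at 37C/5% CO2 with compounds; medium contained 2% charcoal-stripped FBS.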

[11] = biological target: Progesterone receptor (Homo sapiens) (UniProt P06401); assay: qHTS assay to identify small molecule antagonists of the progesterone receptor (PR) signaling pathway (AID 1346795; active = well fitted inhibition curve with a large enough effect in the signal ratio in the repeat runs, not every such curve was filed as active; the % refers to the signal ratio)
Method in brief: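 Fluorescence intensity measured 2 hr after adding beta-lactamase FRET substrate to PR-UAS-bla HEK293T cells that had been co-treated 16 hr with compound and 1 nM R5020 (final concentration) in 2% charcoal-stripped FBS.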

[12] = qHTS assay to identify small molecule antagonists of the progesterone receptor (PR) signaling pathway - cell viability counter screen (AID 1346798); also: series mostly up to about 92 µM; nearly all actives have a fitted effect of over 50% in size
Method in brief: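 CellTiter-Glo luminescence; PR-UAS-bla HEK293T, 3,000 cells/well; compound + R5020, 16 hr, 37C/5% CO2; 30 min RT before read.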

[13] = qHTS assay to identify small molecule antagonists of the TGF-beta/Smad signaling pathway - cell viability counter screen (AID 1346824); also: nearly all actives have a fitted effect of over 50% in size
Method in brief: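 SBE-bla HEK 293T cells, incubated overnight, then compound plus 0.25 ng/mL TGF-beta1 (stock added) for 5 hr at 37 C. Viability was read in the same wells by CellTiter-Glo luminescence after 30 min at room temperature.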

[14] = qHTS assay to identify small molecule agonists of the TGF-beta/Smad signaling pathway - cell viability counter screen (AID 1346829); also: top concentration of the series differs between compounds; nearly all actives have a fitted effect of over 45% in size
Method in brief: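 CellTiter-Glo luminescence readout; SBE-bla HEK 293T cells, overnight plating, compound 5 hr at 37 C/5% CO2, then bla substrate 2 hr RT, then CellTiter-Glo 30 min RT.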

[15] = qHTS assay to identify small molecule antagonists of the estrogen receptor beta (ER-beta) signaling pathway - cell viability counter screen (AID 1259382); also: series mostly up to about 92 µM; nearly all actives have a fitted effect of over 55% in size
Method in brief: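 ER-beta-UAS-bla HEK293T cells (2,000/well, 2% charcoal-stripped FBS) were pre-incubated 6 hr at 37C, then given compound plus 1nM final 17-beta-estradiol for 16 hr. Viability was read in the same wells by CellTiter-Glo luminescence after 30 min at room temperature.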

[16] = biological target: Thyrotropin receptor (Homo sapiens) (UniProt P16473); assay: qHTS assay to identify small molecule antagonists of the thyroid stimulating hormone receptor (TSHR) signaling pathway (AID 1259385; calls by dose curve; also: nearly all actives have a fitted effect of over 20% in size)
Method in brief: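 TSHR-HEK293 cells (800/well) plated 18 h, then compounds with Ro20-1724 and TSH at 1.5 ng/mL final, 30 min at room temperature. cAMP quantified by HTRF (cAMP-d2/anti-cAMP-cryptate, 1 h); 15 concentrations in triplicate.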

[17] = qHTS assay to identify small molecule agonists of the progesterone receptor (PR) signaling pathway - cell viability counter screen (AID 1346799; calls by dose curve; also: nearly all actives have a fitted effect of over 45% in size)
Method in brief: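 In parallel with the beta-lactamase readout, cytotoxicity toward PR-UAS-bla HEK293T cells was measured by CellTiter-Glo luminescence following 16 hr compound incubation in 2% charcoal-stripped FBS medium.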

[18] = biological target: Androgen receptor (Homo sapiens) (UniProt P10275); assay: qHTS assay to identify small molecule agonists of the androgen receptor (AR) signaling pathway in the presence of an antagonist (AID 1259381; calls by dose curve; also: nearly all actives have a fitted effect of over 15% in size)
Method in brief: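 MDA-kb2 human breast carcinoma cells carrying an MMTV-luciferase reporter (AR- and GR-responsive) were treated with compounds at 15 concentrations plus 3.0uM final nilutamide for 16hr at 37C without CO2; luminescence was read after ONE-Glo addition.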

[19] = biological target: Estrogen receptor beta (Homo sapiens) (UniProt Q92731); assay: qHTS assay to identify small molecule agonists of the estrogen receptor beta (ER-beta) signaling pathway (AID 1259377; active = well fitted activation curve with a large enough effect in the signal ratio in the repeat runs, not every such curve was filed as active; the % refers to the signal ratio)
Method in brief: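 qHTS in ER-beta-UAS-bla HEK293T cells: 6 hr settling, then 16 hr compound at 37C, then LiveBLAzer substrate 2 h at RT before fluorescence reading.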

[20] = biological target: Estrogen receptor beta (Homo sapiens) (UniProt Q92731); assay: qHTS assay to identify small molecule antagonists of the estrogen receptor beta (ER-beta) signaling pathway (AID 1259378; active = well fitted inhibition curve with a large enough effect in the signal ratio in the repeat runs, not every such curve was filed as active; the % refers to the signal ratio)
Method in brief: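 ER-beta-UAS-bla HEK293T cells in 2% charcoal-stripped FBS medium treated with compound plus 1nM final 17-beta-estradiol for 16 hr at 37C. Beta-lactamase reporter read by FRET substrate fluorescence after 2 hours at room temperature.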
% is scaled to controls: 0 for no effect and ±100 for the full control effect.

Thyrotropin receptor (Homo sapiens), sequence (P16473 whole entry, looked up): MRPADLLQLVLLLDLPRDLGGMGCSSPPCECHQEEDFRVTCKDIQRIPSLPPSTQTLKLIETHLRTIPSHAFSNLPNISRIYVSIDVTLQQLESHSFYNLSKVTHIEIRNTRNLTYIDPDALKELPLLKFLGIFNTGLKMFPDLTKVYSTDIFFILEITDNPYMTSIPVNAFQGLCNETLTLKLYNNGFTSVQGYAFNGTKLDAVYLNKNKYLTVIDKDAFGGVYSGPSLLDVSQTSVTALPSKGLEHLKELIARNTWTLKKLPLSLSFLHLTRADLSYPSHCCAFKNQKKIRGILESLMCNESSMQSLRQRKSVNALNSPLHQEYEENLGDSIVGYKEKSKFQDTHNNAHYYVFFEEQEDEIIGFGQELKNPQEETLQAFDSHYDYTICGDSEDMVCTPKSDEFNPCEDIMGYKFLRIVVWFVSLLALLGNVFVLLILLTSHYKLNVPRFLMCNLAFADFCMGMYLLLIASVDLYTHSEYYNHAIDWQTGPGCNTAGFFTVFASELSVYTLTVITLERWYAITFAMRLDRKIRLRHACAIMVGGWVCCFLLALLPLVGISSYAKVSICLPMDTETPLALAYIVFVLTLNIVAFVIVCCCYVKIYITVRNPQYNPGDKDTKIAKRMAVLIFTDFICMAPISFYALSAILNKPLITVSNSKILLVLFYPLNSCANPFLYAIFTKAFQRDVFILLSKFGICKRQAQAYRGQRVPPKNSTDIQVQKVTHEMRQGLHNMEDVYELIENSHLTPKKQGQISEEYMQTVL
Estrogen receptor (Homo sapiens), sequence (P03372 whole entry, looked up): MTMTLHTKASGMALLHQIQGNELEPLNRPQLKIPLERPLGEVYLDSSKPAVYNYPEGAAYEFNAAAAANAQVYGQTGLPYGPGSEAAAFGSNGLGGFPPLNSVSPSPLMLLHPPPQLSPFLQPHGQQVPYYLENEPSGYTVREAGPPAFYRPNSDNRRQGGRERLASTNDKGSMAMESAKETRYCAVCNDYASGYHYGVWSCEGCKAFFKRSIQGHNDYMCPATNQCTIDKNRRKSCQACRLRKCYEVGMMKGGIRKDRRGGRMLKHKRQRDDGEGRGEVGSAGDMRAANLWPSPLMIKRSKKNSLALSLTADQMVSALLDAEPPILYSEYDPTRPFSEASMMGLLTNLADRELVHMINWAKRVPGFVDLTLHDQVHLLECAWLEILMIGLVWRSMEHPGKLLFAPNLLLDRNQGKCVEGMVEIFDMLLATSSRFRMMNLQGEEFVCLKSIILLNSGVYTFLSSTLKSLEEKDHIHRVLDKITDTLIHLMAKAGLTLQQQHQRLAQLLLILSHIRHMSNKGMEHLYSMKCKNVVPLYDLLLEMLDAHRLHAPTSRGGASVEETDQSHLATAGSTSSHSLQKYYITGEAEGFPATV
Progesterone receptor (Homo sapiens), sequence (P06401 whole entry, looked up): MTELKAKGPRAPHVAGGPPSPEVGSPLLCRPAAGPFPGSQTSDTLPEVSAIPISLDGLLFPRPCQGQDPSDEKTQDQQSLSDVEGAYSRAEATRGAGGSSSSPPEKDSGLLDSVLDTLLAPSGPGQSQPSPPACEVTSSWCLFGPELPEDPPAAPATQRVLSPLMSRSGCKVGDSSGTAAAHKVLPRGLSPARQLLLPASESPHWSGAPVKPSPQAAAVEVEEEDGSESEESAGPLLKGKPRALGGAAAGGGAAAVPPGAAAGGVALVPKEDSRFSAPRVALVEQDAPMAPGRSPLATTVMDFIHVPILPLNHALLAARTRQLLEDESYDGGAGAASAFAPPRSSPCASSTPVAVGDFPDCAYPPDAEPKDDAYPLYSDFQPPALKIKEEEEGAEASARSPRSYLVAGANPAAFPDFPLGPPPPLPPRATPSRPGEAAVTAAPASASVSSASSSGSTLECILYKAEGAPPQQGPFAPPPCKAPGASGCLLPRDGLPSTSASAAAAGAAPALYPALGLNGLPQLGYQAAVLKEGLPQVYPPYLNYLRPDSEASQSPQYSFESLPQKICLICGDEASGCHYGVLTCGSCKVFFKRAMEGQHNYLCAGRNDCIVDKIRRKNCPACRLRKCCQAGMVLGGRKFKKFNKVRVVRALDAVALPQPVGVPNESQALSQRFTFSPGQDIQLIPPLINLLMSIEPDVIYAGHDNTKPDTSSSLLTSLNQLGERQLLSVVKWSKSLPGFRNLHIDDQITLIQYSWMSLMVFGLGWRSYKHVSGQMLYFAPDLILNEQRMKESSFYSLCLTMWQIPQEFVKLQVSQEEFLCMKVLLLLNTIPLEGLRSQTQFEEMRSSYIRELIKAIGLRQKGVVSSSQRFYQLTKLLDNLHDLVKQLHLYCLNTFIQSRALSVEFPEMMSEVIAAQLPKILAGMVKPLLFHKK
Estrogen receptor beta (Homo sapiens), sequence (Q92731 whole entry, looked up): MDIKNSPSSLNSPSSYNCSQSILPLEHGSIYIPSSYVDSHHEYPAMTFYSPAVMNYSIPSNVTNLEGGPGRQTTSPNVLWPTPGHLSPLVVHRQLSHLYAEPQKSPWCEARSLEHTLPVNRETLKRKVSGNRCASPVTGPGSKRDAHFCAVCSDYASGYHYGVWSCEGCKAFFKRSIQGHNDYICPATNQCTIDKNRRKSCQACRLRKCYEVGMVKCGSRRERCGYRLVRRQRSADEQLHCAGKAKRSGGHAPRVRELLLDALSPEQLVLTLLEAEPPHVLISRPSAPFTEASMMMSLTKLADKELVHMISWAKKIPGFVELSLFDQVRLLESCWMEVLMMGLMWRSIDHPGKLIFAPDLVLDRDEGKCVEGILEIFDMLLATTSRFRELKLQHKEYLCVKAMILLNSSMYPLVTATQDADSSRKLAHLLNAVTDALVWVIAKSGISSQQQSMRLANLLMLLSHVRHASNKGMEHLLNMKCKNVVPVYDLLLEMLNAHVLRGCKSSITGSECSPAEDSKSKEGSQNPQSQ
Androgen receptor (Homo sapiens), sequence (P10275 whole entry, looked up): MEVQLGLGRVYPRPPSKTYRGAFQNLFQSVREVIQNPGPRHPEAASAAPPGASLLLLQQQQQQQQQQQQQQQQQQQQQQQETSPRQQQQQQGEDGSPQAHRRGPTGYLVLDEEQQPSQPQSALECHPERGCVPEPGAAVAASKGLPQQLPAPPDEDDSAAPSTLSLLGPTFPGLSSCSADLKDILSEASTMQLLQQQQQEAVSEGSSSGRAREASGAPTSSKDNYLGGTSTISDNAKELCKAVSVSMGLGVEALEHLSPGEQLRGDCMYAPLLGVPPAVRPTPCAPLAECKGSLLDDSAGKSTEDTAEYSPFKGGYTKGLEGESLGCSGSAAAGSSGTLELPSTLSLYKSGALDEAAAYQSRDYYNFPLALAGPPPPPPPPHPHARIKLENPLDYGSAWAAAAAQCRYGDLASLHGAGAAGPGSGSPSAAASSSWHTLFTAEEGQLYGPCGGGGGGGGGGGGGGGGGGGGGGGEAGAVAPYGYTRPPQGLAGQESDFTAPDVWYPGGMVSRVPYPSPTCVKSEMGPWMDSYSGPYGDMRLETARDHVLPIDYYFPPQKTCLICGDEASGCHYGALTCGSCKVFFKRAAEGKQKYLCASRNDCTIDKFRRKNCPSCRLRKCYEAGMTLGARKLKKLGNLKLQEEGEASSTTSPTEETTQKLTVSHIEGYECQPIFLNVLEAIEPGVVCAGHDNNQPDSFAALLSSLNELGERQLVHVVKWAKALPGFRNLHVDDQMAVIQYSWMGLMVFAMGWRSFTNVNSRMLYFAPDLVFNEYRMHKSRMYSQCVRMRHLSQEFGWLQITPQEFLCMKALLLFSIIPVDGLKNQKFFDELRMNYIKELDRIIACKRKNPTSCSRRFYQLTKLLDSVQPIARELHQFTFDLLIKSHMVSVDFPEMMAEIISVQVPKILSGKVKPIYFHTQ

COC(=O)N/N=C/c1c[n+]([O-])c2ccccc2[n+]1[O-]
inactive: outcome [1] | outcome [2] | outcome [3] | Potency [4] | outcome [5] | Potency [6] | Potency [7] | outcome [8] | outcome [9] | Potency [10] | Potency [11] | outcome [12] | outcome [13] | outcome [14]

CC(=O)Nc1ccc(S(=O)(=O)Nc2cc(C)on2)cc1
inactive: outcome [1] | outcome [2] | outcome [3] | Potency [4] | outcome [5] | outcome [15] | Potency [7] | outcome [16] | outcome [9] | Potency [11] | Potency [17] | outcome [13] | outcome [14]

N#Cc1ccccc1C#N
inactive: outcome [1] | outcome [2] | outcome [3] | Potency [4] | outcome [5] | Potency [6] | outcome [15] | Potency [7] | outcome [9] | Potency [10] | Potency [11] | outcome [12] | Potency [17] | outcome [13] | outcome [14]

CC(C)=CCC/C(C)=C\C#N
inactive: outcome [1] | outcome [2] | outcome [3] | Potency [4] | outcome [5] | outcome [15] | Potency [7] | outcome [16] | outcome [9] | Potency [10] | Potency [11]

COC(=O)c1ccc(NC(C)=O)cc1OC
inactive: outcome [1] | outcome [2] | outcome [3] | Potency [4] | outcome [5] | outcome [18] | outcome [15] | Potency [7] | outcome [16] | outcome [9] | Potency [10] | outcome [12] | Potency [17] | outcome [13] | outcome [14]

NC[C@H]1O[C@H](O[C@H]2[C@H](O)[C@@H](O[C@H]3O[C@H](CO)[C@@H](O)[C@H](N)[C@H]3O)[C@H](N)C[C@@H]2N)[C@H](N)[C@@H](O)[C@@H]1O
inactive: viability change, negative = cytotoxic [1] 0.901% [at 19 µM] | viability change, negative = cytotoxic [2] 3.49% [at 19 µM] | activity change [3] 0.032% [at 18.9 µM] | activity change, negative = inhibition [4] 16.7% [at 19 µM] | activity change, negative = cytotoxicity [5] -5.29% [at 19 µM] | activity change, negative = cytotoxicity [6] 2.53% [at 19 µM] | activity change, negative = cytotoxicity [15] 7.91% [at 19 µM] | cAMP activity change [8] 2.25% [at 18.9 µM] | activity change, negative = inhibition [16] 4.59% [at 19 µM] | activity change, negative = cytotoxicity [9] 10% [at 19 µM] | activation [10] -1.56% [at 19 µM] | activity change, negative = cytotoxicity [17] 1.42% [at 19 µM] | viability change, negative = cytotoxic [13] 6.71% [at 15.8 µM] | activity change, negative = cytotoxicity [14] -5.22% [at 15.8 µM]

N=C(N)S(=O)O
inactive: outcome [1] | outcome [2] | outcome [3] | Potency [4] | outcome [5] | Potency [6] | outcome [15] | Potency [7] | outcome [8] | outcome [16] | outcome [9] | outcome [12] | Potency [17]

CCCC[O][Al]([O]CCCC)[O]CCCC
inactive: outcome [1] | outcome [2] | outcome [3] | Potency [4] | Potency [6] | outcome [15] | outcome [8] | outcome [16] | outcome [9] | Potency [10] | Potency [11] | outcome [12] | outcome [13] | outcome [14]

C[C@@H](CN1CC(=O)NC(=O)C1)N1CC(=O)NC(=O)C1
inactive: outcome [1] | outcome [2] | outcome [3] | Potency [19] | outcome [20] | outcome [5] | Potency [6] | Potency [7] | outcome [9] | Potency [10] | outcome [13]

NNC(=O)CCCCC(=O)NN
inactive: outcome [1] | outcome [2] | outcome [3] | Potency [4] | Potency [6] | outcome [15] | Potency [7] | outcome [9] | Potency [10] | Potency [11] | outcome [12] | Potency [17] | outcome [13] | outcome [14]
